The values below come from paper PMC5540273 (PLoS ONE, 2017).

“And” between values parts separate entries of the source, which are not always exact repeats. Equal entries are not always repeated. Where two headings read alike, the source gives them in different places.

The test system of one assay is TTK. The conditions noted are these: concentration: 1 μM, replicates: in singlicate; n = 1.
The next assay concerns TXK. The conditions noted are these: n = 1.
Assay [1] relates to TYK2(JH1domain-catalytic). The conditions noted are these: n = 1.
The test system of assay [2] is TYK2(JH2domain-pseudokinase). The conditions noted are these: n = 1.
A further assay has as its system TYRO3. The conditions noted are these: n = 1.
The subject of another assay is ULK1. To be noted: concentration: 1 μM, replicates: in singlicate; n = 1.
A further assay relates to ULK2. The conditions noted are these: n = 1.
The test system of the next assay is ULK3. The conditions noted are these: n = 1.
A further assay concerns T1, VEGFR2.
T1 construct: gene KDR
The conditions noted are these: n = 1.

For a further assay, the system named is T2, VPS34.
T2 construct: gene PIK3C3
The conditions noted are these: n = 1.

Setting [3] is: concentration: 1 μM, replicates: in singlicate.
The mark [4] stands for this setting: concentration: 1 μM,replicates: in singlicate, 1 µM.
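Note: KINOMEscan kinase panel screen.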

As for `Cc1cccc(-c2nc(-c3ccc(S(C)(=O)=O)cc3)sc2-c2ccnc(NCCc3ccccc3)c2)c1`, the “%Inh” value in the assay with TTK was determined as 10%; with TXK (setting [3]) it was 6%; in assay [1] (setting [3]) it was 0%; in assay [2] (setting [3]), 18%; in the assay on TYRO3 (setting [3]), 0%; with ULK1, 0%. Moreover, the “%Inh” value in the assay on ULK2 (setting [3]) stood at 8%; in the assay on ULK3 (setting [3]) it was 0%; with VEGFR2 (setting [3]), 0%; in the assay with VPS34 (setting [3]), 82%.
For the compound `CN(C)CCN(C)C(=O)c1cc(-c2ccncc2)c(-c2ccc(Cl)c(O)c2)o1.Cl.Cl` [SB-710397], the “%Inh” value was found to be 0% with TTK; 4% with TXK (setting [3]); 43% in [1] (setting [3]); 45% in assay [2] (setting [3]); 0% with TYRO3 (setting [3]); 13% in the assay with ULK1. Further, the “%Inh” value in the assay on ULK2 (setting [3]) is reported as 0%; in the assay with ULK3 (setting [3]), 9%; with VEGFR2 (setting [3]) it was 0%; with VPS34 (setting [3]) it was 0%.
Turning to `COc1cc2ncn(-c3cc(OCC4CCCO4)c(C(N)=O)s3)c2cc1OC` (centres unmarked) [GSK204607], the “%Inh” value was 0% in the assay on TTK; 9% in the assay on TXK (setting [3]); 15% in [1] (setting [3]); 31% in [2] (setting [3]); 0% in the assay with TYRO3 (setting [3]); 0% in the assay with ULK1. Besides, the “%Inh” value with ULK2 (setting [3]) was 0%; in the assay with ULK3 (setting [3]), 0%; with VEGFR2 (setting [3]), 8%; in the assay on VPS34 (setting [3]) it was 0%.
With `Cc1csc(-c2nc(Nc3ccncc3)c3ccccc3n2)n1` [GW869640], the “%Inh” value with TTK amounted to 35%; in the assay on TXK (setting [3]), 0%; in assay [1] (setting [3]), 100%; in assay [2] (setting [3]) it was 83%; with TYRO3 (setting [3]), 0%; in the assay with ULK1 it was 33%. Besides, the “%Inh” value in the assay with ULK2 (setting [3]) is recorded as 23%; with ULK3 (setting [3]), 50%; with VEGFR2 (setting [3]), 36%; in the assay with VPS34 (setting [3]), 33%.
For `Cn1ccc2ncnc(Oc3ccc(Nc4nc5ccccc5[nH]4)cc3)c21`, the “%Inh” value in the assay with TTK stood at 2%; in the assay with TXK (setting [3]), 0%; in assay [1] (setting [3]) it was 0%; in assay [2] (setting [3]), 0%; in the assay with TYRO3 (setting [3]) it was 0%; with ULK1 it was 0%. The “%Inh” value in the assay with ULK2 (setting [3]), in the assay with ULK3 (setting [3]), in the assay on VEGFR2 (setting [3]) and in the assay with VPS34 (setting [3]) was 0% throughout.
Take `O=C(Nc1ccccc1)Nc1cccc(Oc2ccc3nccn3n2)c1`: the “%Inh” value in the assay on TTK is 0%; with TXK (setting [3]), 0%; in assay [1] (setting [3]), 14%; in assay [2] (setting [3]), 1%; with TYRO3 (setting [3]), 11%; in the assay on ULK1 it was 0%. In addition, the “%Inh” value in the assay on ULK2 (setting [3]), in the assay on ULK3 (setting [3]) and with VPS34 (setting [3]) was 0% throughout.
As for `Cc1cccc(-c2cc(Nc3ccncc3)c3ccccc3n2)n1` [GSK223675], the “%Inh” value in the assay with TTK came out at 0%; in the assay with TXK (setting [3]), 87%; in assay [1] (setting [3]) it was 0%; in assay [2] (setting [3]), 22%; in the assay with TYRO3 (setting [3]) it was 0%; in the assay with ULK1, 13%. In addition, the “%Inh” value is listed as 0% in the assay on ULK2 (setting [3]), 6% with ULK3 (setting [3]), 15% with VEGFR2 (setting [3]) and 0% with VPS34 (setting [3]).
For `CCCc1ccc(S(=O)(=O)NC2CCN(c3ccnc(Nc4ccc(F)cc4)n3)C2)cc1` (centres unmarked) [GSK1379715], the “%Inh” value turned out to be 0% in the assay with TTK; 73% with TXK (setting [3]); 26% in assay [1] (setting [3]); 30% in assay [2] (setting [3]); 0% in the assay on TYRO3 (setting [3]); 16% in the assay with ULK1. The “%Inh” value with ULK2 (setting [3]) came to 0%; with ULK3 (setting [3]), 4%; with VEGFR2 (setting [3]) it was 0%; in the assay on VPS34 (setting [3]), 0%.
Turning to `CS(=O)(=O)c1ccc(-c2c(-c3ncn[nH]3)sc(N3CCOCC3)c2C#N)cc1`, the “%Inh” value turned out to be 21% in the assay with TTK; 0% with TXK (setting [3]); 0% in assay [1] (setting [3]); 0% in assay [2] (setting [3]); 0% in the assay with TYRO3 (setting [3]); 3% with ULK1. The “%Inh” value came to 36% in the assay on ULK2 (setting [3]), 7% in the assay on ULK3 (setting [3]), 8% in the assay with VEGFR2 (setting [3]) and 86% with VPS34 (setting [3]).
Regarding `O=C(Nc1n[nH]c2nc(-c3nccs3)c(Br)cc12)C1CC1` [SB-742251], the “%Inh” value with TTK was 0%; with TXK (setting [3]), 0%; in assay [1] (setting [3]) it was 36%; in assay [2] (setting [3]), 77%; in the assay on TYRO3 (setting [3]), 0%; in the assay with ULK1, 21%. Moreover, the “%Inh” value is given as 7% in the assay on ULK2 (setting [3]), 0% in the assay on ULK3 (setting [3]), 0% in the assay with VEGFR2 (setting [3]) and 0% in the assay on VPS34 (setting [3]).
Regarding `CN1C(=O)C(Nc2ccc(Cl)c(C(=O)O)c2)=C(c2ccc(Cl)cc2)C1=O` [SB-404290], the “%Inh” value was determined as 22% with TTK; 0% with TXK (setting [3]); 0% in [1] (setting [3]); 0% in [2] (setting [3]); 0% with TYRO3 (setting [3]); 2% with ULK1. The “%Inh” value is given as 2% in the assay with ULK2 (setting [3]), 24% in the assay with ULK3 (setting [3]), 6% in the assay with VEGFR2 (setting [3]) and 28% in the assay on VPS34 (setting [3]).
In the case of `Cn1ccc2ncnc(Oc3ccc(NC(=O)Nc4ccccc4)cc3)c21`, the “%Inh” value in the assay on TTK is 0%; with TXK (setting [3]), 1%; in assay [1] (setting [3]), 0%; in [2] (setting [3]), 0%; in the assay with TYRO3 (setting [3]) it was 0%; in the assay with ULK1 it was 0%. Besides, the “%Inh” value is reported as 0% with ULK2 (setting [3]), 3% in the assay with ULK3 (setting [3]), 97.8% with VEGFR2 (setting [3]) and 0% in the assay on VPS34 (setting [3]).
In the case of `CSc1nn2c(=O)cc(N3CCOCC3)nc2n1Cc1cccc(C(F)(F)F)c1C` [GSK2363608], the “%Inh” value in the assay on TTK is 0%; in the assay on TXK (setting [4]), 10% and 0%; in assay [1] (setting [4]) it was 51% and 72%; in assay [2] (setting [4]) it was 16% and 8%; in the assay on TYRO3 (setting [4]), 0% and 18%; with ULK1 it was 15%. For the same compound, the “%Inh” value in the assay on ULK2 (setting [4]) was 5% and 0%; in the assay on ULK3 (setting [4]), 15% and 0%; in the assay on VEGFR2 (setting [4]), 8% and 0%; with VPS34 (setting [4]) it was 94.7% and 96.7%.
On to `COc1ccccc1-c1ccc2c(NC(=O)C3CC3)n[nH]c2n1` [SB-711239], for which the “%Inh” value in the assay on TTK was 21%; with TXK (setting [3]) it was 0%; in assay [1] (setting [3]), 0%; in assay [2] (setting [3]), 18%; in the assay with TYRO3 (setting [3]), 0%; in the assay on ULK1, 63%. Further, the “%Inh” value stood at 0% in the assay with ULK2 (setting [3]), 100% in the assay with ULK3 (setting [3]), 0% in the assay with VEGFR2 (setting [3]) and 15% with VPS34 (setting [3]).
Turning to `Cc1cc(-c2ccc3c(c2)CC[C@@H](N[C@@H](C)c2ccccc2)C3)cnc1N.Cl` [GW412617], the “%Inh” value in the assay on TTK amounted to 0%; with TXK (setting [3]) it was 16%; in [1] (setting [3]) it was 24%; in assay [2] (setting [3]), 6%; with TYRO3 (setting [3]), 17%; with ULK1, 19%. In addition, the “%Inh” value in the assay on ULK2 (setting [3]) is given as 8%; with ULK3 (setting [3]), 16%; in the assay on VEGFR2 (setting [3]), 1%; in the assay with VPS34 (setting [3]) it was 68%.
Regarding `COc1ccc(C2=C(Nc3cccc(C(=O)O)c3)C(=O)NC2=O)cc1` [SB-390765], the “%Inh” value with TTK is listed as 10%; in the assay on TXK (setting [3]), 21%; in assay [1] (setting [3]), 0%; in [2] (setting [3]) it was 0%; in the assay on TYRO3 (setting [3]) it was 22%; in the assay with ULK1, 16%. The “%Inh” value is reported as 8% in the assay with ULK2 (setting [3]), 28% with ULK3 (setting [3]), 21% with VEGFR2 (setting [3]) and 33% in the assay on VPS34 (setting [3]).
With `Fc1cccc(COc2nnc(-c3ccc4c(c3)CCO4)o2)c1`, the “%Inh” value is 14% in the assay with TTK; 0% with TXK (setting [3]); 3% in assay [1] (setting [3]); 6% in [2] (setting [3]); 0% in the assay on TYRO3 (setting [3]); 0% in the assay with ULK1. For the same compound, the “%Inh” value with ULK2 (setting [3]) came out at 14%; in the assay on ULK3 (setting [3]), 0%; with VEGFR2 (setting [3]), 25%; in the assay on VPS34 (setting [3]), 17%.
On to `Cc1ccc(NC(=O)Nc2cc(C(C)(C)C)nn2-c2ccccc2)cc1` [GSK1014915], for which the “%Inh” value in the assay with TTK was found to be 4%; in the assay on TXK (setting [3]) it was 0%; in [1] (setting [3]), 25%; in assay [2] (setting [3]), 4%; in the assay with TYRO3 (setting [3]), 7%; in the assay with ULK1 it was 17%. For the same compound, the “%Inh” value came out at 0% in the assay on ULK2 (setting [3]), 13% in the assay on ULK3 (setting [3]), 6% in the assay with VEGFR2 (setting [3]) and 0% with VPS34 (setting [3]).
